The values that follow come from PubChem BioAssay.

Structures are written as SMILES. Calls of active or inactive are those of the source. Unless noted, no rule for the calls is given here.

A short description of assay [1]: resazurin metabolic signal in HepG2 cells – cell-based, resazurin fluorescence, 24 h, PK04 Diversity Set, profiling panel (AID 1172). Also: test concentration not given here. The note with it: HepG2 viability, higher = more signal. (In general: The colour change of resazurin is a common sign of viable cells or microbes.)
A short description of assay [2]: budding yeast growth changes without added modifier – OD600, strain BY4716, 24 h, basal condition, primary screen (AID 1173). The following applies: S. cerevisiae BY4716 growth, OD600, 24 h; higher = more signal, called active from +8 up or from −8 down.
Assay [3] is described as follows: viability profiling in MM1S myeloma cells – cell-based, resazurin fluorescence, basal, 24 h, PK04 Diversity Set, profiling panel (AID 1174).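 Also: MM1S multiple myeloma cell line; test concentration not given here.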 The following applies: higher = more signal, called active from +8 up or from −8 down.
Assay [4] addresses Dihydroorotate dehydrogenase (quinone), mitochondrial (Plasmodium falciparum (isolate 3D7)) (UniProt Q08210). Kind of assay: inhibition of P. falciparum DHODH – biochemical, C-terminal His tag, absorbance 600 nm, primary screen (AID 1175).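 Also: recombinant parasite enzyme with a five histidine tag at its C terminus; test concentration not given here.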 The following applies: PfDHODH enzyme, DCIP absorbance 600 nm; higher = more signal, called active from +8 up or from −8 down.
The nature of assay [5]: inhibition of PAO1 biofilm formation – strain PAO1, LB-PBS medium, absorbance 600 nm, primary screen (AID 1176). Also: test concentration not given here. The note with it: P. aeruginosa PAO1 growth/biofilm, A600, 12 h; higher = more signal.
A short description of assay [6]: growth modulation of vineyard yeast isolate – strain RM11-1a, OD600, basal, 24 h, primary screen (AID 1177).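 Also: cultures grown under basal conditions with no added stressor; test concentration not given here.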 The following applies: S. cerevisiae RM11-1a growth, OD600, 24 h; higher = more signal, called active from +8 up or from −8 down.
The nature of assay [7]: growth of efflux-deficient E. coli DRC39 – strain DRC39, OD650, 24 h, E. coli filamentation inducers, primary screen (AID 1178).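 Also: growth measured as culture turbidity by optical density at 650 nm; test concentration not given here.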 The note with it: E. coli DRC39 acrAB, higher = more signal, called active from +8 up or from −8 down.
Assay [8] is described as follows: growth of efflux-deficient E. coli DRC39 – strain DRC39, OD650, 48 h, E. coli filamentation inducers, primary screen (AID 1179).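 Also: screen aims at cell division blockers that make cells filament.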 The note with it: E. coli DRC39 delta-acrAB growth, higher = more signal, called active from +8 up or from −8 down.
Assay [9] can be described thus: viability profiling in RPMI8226 myeloma cells – cell-based, resazurin fluorescence, basal, 24 h, PK04 Diversity Set, profiling panel (AID 1180).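 Also: RPMI8826 multiple myeloma cell line at 5000 cells per well; test concentration not given here.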 The following applies: higher = more signal.
Assay [10] has as its target E3 ubiquitin-protein ligase XIAP (Homo sapiens) (UniProt P98170). Nature of the assay: small molecules binding XIAP protein – biophysical, small-molecule microarray, fluorescence 635 nm, primary screen (AID 1181).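 Also: score merges 667 nm emission and signal to noise over triplicate slides.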 The following applies: higher = more signal.

Sequence of Dihydroorotate dehydrogenase (quinone), mitochondrial (Plasmodium falciparum (isolate 3D7)) (Q08210 whole entry, looked up): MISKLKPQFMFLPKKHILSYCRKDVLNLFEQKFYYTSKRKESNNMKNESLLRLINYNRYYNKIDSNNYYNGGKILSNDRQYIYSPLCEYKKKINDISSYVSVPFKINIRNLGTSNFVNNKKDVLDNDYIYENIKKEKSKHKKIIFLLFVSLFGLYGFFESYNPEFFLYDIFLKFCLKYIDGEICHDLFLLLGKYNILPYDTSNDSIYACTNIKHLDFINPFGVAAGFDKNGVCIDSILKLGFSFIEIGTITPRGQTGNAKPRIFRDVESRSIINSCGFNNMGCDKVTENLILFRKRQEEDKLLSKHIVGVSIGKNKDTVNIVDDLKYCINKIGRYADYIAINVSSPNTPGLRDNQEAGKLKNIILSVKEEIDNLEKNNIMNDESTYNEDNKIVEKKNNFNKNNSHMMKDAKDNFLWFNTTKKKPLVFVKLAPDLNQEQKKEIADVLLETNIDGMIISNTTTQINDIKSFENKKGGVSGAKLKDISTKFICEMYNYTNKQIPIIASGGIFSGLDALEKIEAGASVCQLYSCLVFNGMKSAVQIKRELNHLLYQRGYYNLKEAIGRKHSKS
Sequence of E3 ubiquitin-protein ligase XIAP (Homo sapiens) (P98170 whole entry, looked up): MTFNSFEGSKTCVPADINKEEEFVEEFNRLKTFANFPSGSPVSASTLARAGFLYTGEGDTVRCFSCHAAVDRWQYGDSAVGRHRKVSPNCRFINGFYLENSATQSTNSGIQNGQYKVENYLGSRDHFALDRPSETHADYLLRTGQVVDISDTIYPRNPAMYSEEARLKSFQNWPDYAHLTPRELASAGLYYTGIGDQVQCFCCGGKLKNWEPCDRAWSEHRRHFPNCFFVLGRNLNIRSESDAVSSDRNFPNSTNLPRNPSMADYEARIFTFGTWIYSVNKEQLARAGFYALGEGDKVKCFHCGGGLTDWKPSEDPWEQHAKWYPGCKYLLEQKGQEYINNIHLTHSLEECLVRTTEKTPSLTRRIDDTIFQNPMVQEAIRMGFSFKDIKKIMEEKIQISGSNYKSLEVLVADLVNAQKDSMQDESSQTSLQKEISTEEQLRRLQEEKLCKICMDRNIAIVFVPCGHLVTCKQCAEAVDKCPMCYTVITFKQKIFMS

Turning to `CC1CC/C=C\[C@H]2OC34C=CCN(CCN5CCOCC5)C(=O)[C@H]3N(CCO)C(=O)[C@@H]4C2C(=O)O1` (stereo not given in full), the z-score in assay [1] was 0.106; in assay [2], -0.158 (inactive); in assay [3] it was 0.322 (inactive); in assay [5] it was 0.826 (inactive); in assay [6], -0.585 (inactive); in [7], -0.0987 (inactive). Moreover, the z-score in [8] is -0.557 (inactive); in [9] it was 0.119. The composite z-score in assay [4] is -0.4 (inactive); in [10] it was -0.128.

As to `C=C(C(=O)CC[C@H](OC(C)=O)c1cccc(OCCO)c1)C(C)C`, the z-score is -1.23 in assay [1]; -0.105 (inactive) in assay [2]; -0.748 (inactive) in [3]; -0.411 (inactive) in assay [5]; 0.0297 (inactive) in [6]; -1.04 (inactive) in assay [7]. Moreover, the z-score in [8] is -0.86 (inactive); in [9], -0.559. Besides, the composite z-score in assay [4] is -0.781 (inactive); in assay [10], 0.0454.

Consider `CCOC(=O)C[C@H]1[C@H](OC(=O)Cc2ccc3c(c2)OCO3)[C@@H](NC(=O)Cc2ccc(OC)cc2)c2cc(OCCCO)ccc2N1C(=O)c1ccccc1`, for which the z-score in assay [1] was -0.174; in assay [2], -0.0578 (inactive); in assay [3], -0.727 (inactive); in assay [5], -0.218 (inactive); in assay [6], 0.42 (inactive); in [7] it was -0.296 (inactive). For the same molecule, the z-score in assay [8] is 0.386 (inactive); in assay [9] it was 0.66. Further, the composite z-score in [4] is 0.0225 (inactive); in [10], -0.406.

`COc1cc2c(cc1OC)CN(C(=O)[C@@H]1[C@H]3C(=O)O[C@H](c4ccccc4)[C@H](c4ccccc4)N3[C@H](c3ccccc3OCCO)[C@@]13C(=O)Nc1ccc(C#CC4(O)CCCCCC4)cc13)CC2`: the z-score in [1] is 0.529; in assay [2] it was 0.882 (inactive); in assay [3], -2.17 (inactive); in assay [5] it was 2.03 (inactive); in assay [6], 3.23 (inactive); in assay [7], -0.236 (inactive). The z-score was 1.01 (inactive) in assay [8] and 0.284 in assay [9]. Also, the composite z-score is 0.44 (inactive) in [4] and -0.11 in [10].

For `COCCCNC(=O)[C@@]1(Sc2ccc(C)cc2)CC(=O)N(C2Cc3ccccc3C2)[C@@H]1c1ccc(CO)cc1I`, the z-score in [1] was -0.0076; in assay [2] it was -2.87 (inactive); in assay [3], -2.79 (inactive); in assay [5] it was 0.196 (inactive); in assay [6], -0.429 (inactive); in [7], -0.0635 (inactive). Further, the results for the z-score in [8] and in assay [9] were 0.0605 (inactive) and -2.31, respectively. The composite z-score in assay [4] was -0.591 (inactive); in assay [10] it was 0.108.

Consider `C=C[C@@H](COC(C)=O)NS(=O)(=O)c1ccc(Br)cc1`, for which the z-score is -1.44 in assay [1]; -11.8 (active) in [2]; -1.82 (inactive) in [3]; -0.152 (inactive) in assay [5]; 0.628 (inactive) in assay [6]; -0.528 (inactive) in assay [7]. Also, the z-score in [8] was 0.0818 (inactive); in assay [9] it was -0.978. Besides, the composite z-score was -0.502 (inactive) in assay [4] and -0.184 in assay [10].

Consider `C[N+](C)(C)CCCC[C@@H]1NC(=O)[C@@H]2C[C@H](C(=O)O)[C@H](c3ccc(O)cc3)N2C1=O`, for which the z-score in [1] was -1.16; in assay [2], 0.824 (inactive); in assay [3], 0.18 (inactive); in assay [5], 0.103 (inactive); in assay [6] it was 0.0252 (inactive); in assay [7], 0.233 (inactive). Also, the results for the z-score in [8] and in [9] were 0.596 (inactive) and -0.339, respectively. Further, the composite z-score was -11.6 (active) in assay [4] and -0.199 in assay [10].

In the case of `C=CC[C@]12N=C(c3ccc(OCCCO)cc3)O[C@H]1c1ccccc1N(C)C2=O`, the z-score is -0.782 in assay [1]; -1.62 (inactive) in assay [2]; -1.54 (inactive) in [3]; 0.345 (inactive) in assay [5]; 1.27 (inactive) in assay [6]; 0.105 (inactive) in assay [7]. In addition, the results for the z-score in assay [8] and in assay [9] were -0.487 (inactive) and -1.28, respectively. The values for the composite z-score in [4] and in [10] were 0.582 (inactive) and -0.031, respectively.

With `COC(=O)[C@@]1(Cc2ccc(OC)cc2)[C@H]2c3cc(C(=O)N4CCCC4)n(CCc4cc5ccccc5[nH]4)c3C[C@H]2CN1C(=O)c1ccccc1`, the z-score in assay [1] is -0.406; in assay [2] it was 1.3 (inactive); in assay [3] it was -1.24 (inactive); in assay [5], 0.756 (inactive); in assay [6], 1.03 (inactive); in assay [7], 0.009 (inactive). In addition, the z-score was -0.655 (inactive) in [8] and -0.818 in [9]. Also, the composite z-score in [4] is 0.203 (inactive); in assay [10] it was -0.0685.

As for `CCOC(=O)C1=CC[C@@H](c2ccc([N+](=O)[O-])cc2)N(S(=O)(=O)c2ccc(C)cc2)[C@H]1c1ccccc1`, the z-score is 0.468 in assay [1]; 2.52 (inactive) in assay [2]; 0.541 (inactive) in [3]; 0.229 (inactive) in assay [5]; 0.901 (inactive) in assay [6]; -0.72 (inactive) in [7]. For the same molecule, the results for the z-score in assay [8] and in assay [9] were -0.445 (inactive) and 0.546, respectively. Further, the composite z-score was 0.914 (inactive) in assay [4] and -0.124 in [10].
